Measured values: PMC5540273 (PLoS ONE, 2017)
Several values for one entry are separate records, joined by “and”; a condition that tells them apart may be missing. Equal values may be shown once. Read-outs that look alike come from different tables or passages of the source.

Legend:
[1] = tested on: BRSK1; conditions: concentration: 1 μM, replicates: in singlicate; n = 1
[2] = tested on: BRSK2; conditions: concentration: 1 μM, replicates: in singlicate; n = 1
[3] = tested on: BTK; conditions: concentration: 1 μM, replicates: in singlicate, n = 1
[4] = tested on: BUB1; conditions: concentration: 1 μM, replicates: in singlicate, n = 1
[5] = tested on: CAMK1B; conditions: concentration: 1 μM, replicates: in singlicate, n = 1
[6] = tested on: CAMK1D; conditions: concentration: 1 μM, replicates: in singlicate, n = 1
[7] = tested on: CAMK1G; conditions: concentration: 1 μM, replicates: in singlicate; n = 1
[8] = tested on: CAMK1; conditions: concentration: 1 μM, replicates: in singlicate, n = 1
[9] = tested on: CAMK2A; conditions: concentration: 1 μM, replicates: in singlicate; n = 1
[10] = tested on: CAMK2B; conditions: concentration: 1 μM, replicates: in singlicate; n = 1
[11] = tested on: CAMK2D; conditions: concentration: 1 μM, replicates: in singlicate; n = 1
[12] = tested on: CAMK2G; conditions: concentration: 1 μM, replicates: in singlicate, n = 1
[13] = tested on: CAMK4; conditions: concentration: 1 μM, replicates: in singlicate; n = 1
[14] = tested on: CAMKK1; conditions: concentration: 1 μM, replicates: in singlicate; n = 1
[15] = tested on: CAMKK2; conditions: concentration: 1 μM, replicates: in singlicate; n = 1
[16] = tested on: CASK; conditions: concentration: 1 μM, replicates: in singlicate; n = 1
[17] = tested on: T1, CDC2L1; conditions: concentration: 1 μM, replicates: in singlicate; n = 1
T1 construct: gene CDK11B

[18] = tested on: CDC2L2; conditions: concentration: 1 μM, replicates: in singlicate, n = 1
[19] = tested on: T2, CDC2L5; conditions: concentration: 1 μM, replicates: in singlicate, n = 1
T2 construct: gene CDK13

[20] = tested on: T3, CDK11; conditions: concentration: 1 μM, replicates: in singlicate, n = 1
T3 construct: gene CDK19
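Further: KINOMEscan kinase panel screen.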

## CSc1nn2c(=O)cc(N3CCOCC3)nc2n1Cc1cccc(Cl)c1Cl [GSK2347225]
[1]
  %Inh: 0%
[2]
  %Inh: 0%
[3]
  %Inh: 0%
[4]
  %Inh: 0%
[5]
  %Inh: 0%
[6]
  %Inh: 8%
[7]
  %Inh: 17%
[8]
  %Inh: 0%
[9]
  %Inh: 0%
[10]
  %Inh: 0%
[11]
  %Inh: 21%
[12]
  %Inh: 25%
[13]
  %Inh: 0%
[14]
  %Inh: 13%
[15]
  %Inh: 23%
[16]
  %Inh: 2%
[17]
  %Inh: 0%
[18]
  %Inh: 9%
[19]
  %Inh: 0%
[20]
  %Inh: 8%

## FC(F)(F)c1cc(Nc2nccc(-c3c(-c4ccc(Cl)cc4)nn4ncccc34)n2)ccc1Cl [GW829351]
[1]
  %Inh: 0%
[2]
  %Inh: 0%
[3]
  %Inh: 0%
[4]
  %Inh: 19%
[5]
  %Inh: 0%
[6]
  %Inh: 0%
[7]
  %Inh: 0%
[8]
  %Inh: 0%
[9]
  %Inh: 30%
[10]
  %Inh: 27%
[11]
  %Inh: 0%
[12]
  %Inh: 0%
[13]
  %Inh: 0%
[14]
  %Inh: 2%
[15]
  %Inh: 0%
[16]
  %Inh: 11%
[17]
  %Inh: 0%
[18]
  %Inh: 0%
[19]
  %Inh: 0%
[20]
  %Inh: 0%

## COc1ccc(-c2nc3n(c2-c2ccncc2)CCC3)cc1 [SKF-104493]
[1]
  %Inh: 0%
[2]
  %Inh: 0%
[3]; 1 µM
  %Inh: 14% and 0%
[4]; 1 µM
  %Inh: 67% and 78%
[5]; 1 µM
  %Inh: 0% and 26%
[6]; 1 µM
  %Inh: 12% and 7%
[7]
  %Inh: 0%
[8]; 1 µM
  %Inh: 0% and 7%
[9]
  %Inh: 0%
[10]
  %Inh: 0%
[11]
  %Inh: 0%
[12]; 1 µM
  %Inh: 0% and 2%
[13]
  %Inh: 0%
[14]
  %Inh: 0%
[15]
  %Inh: 0%
[16]
  %Inh: 0%
[17]
  %Inh: 0%
[18]; 1 µM
  %Inh: 6% and 13%
[19]; 1 µM
  %Inh: 18% and 0%
[20]; 1 µM
  %Inh: 5% and 7%

## N#Cc1ccc(Oc2ccc(Nc3ncnc4cc[nH]c34)cc2Cl)cc1
[1]
  %Inh: 3%
[2]
  %Inh: 0%
[3]
  %Inh: 0%
[4]
  %Inh: 12%
[5]
  %Inh: 0%
[6]
  %Inh: 33%
[7]
  %Inh: 17%
[8]
  %Inh: 24%
[9]
  %Inh: 21%
[10]
  %Inh: 22%
[11]
  %Inh: 13%
[12]
  %Inh: 10%
[13]
  %Inh: 3%
[14]
  %Inh: 6%
[15]
  %Inh: 11%
[16]
  %Inh: 0%
[17]
  %Inh: 14%
[18]
  %Inh: 10%
[19]
  %Inh: 0%
[20]
  %Inh: 3%

## CCc1nc(-c2cccc(C)c2)c(-c2ccnc(NC(=O)c3ccccc3)c2)s1
[1]
  %Inh: 0%
[2]
  %Inh: 17%
[3]
  %Inh: 42%
[4]
  %Inh: 17%
[5]
  %Inh: 0%
[6]
  %Inh: 7%
[7]
  %Inh: 0%
[8]
  %Inh: 13%
[9]
  %Inh: 4%
[10]
  %Inh: 0%
[11]
  %Inh: 0%
[12]
  %Inh: 10%
[13]
  %Inh: 0%
[14]
  %Inh: 4%
[15]
  %Inh: 7%
[16]
  %Inh: 0%
[17]
  %Inh: 11%
[18]
  %Inh: 2%
[19]
  %Inh: 12%
[20]
  %Inh: 5%
